Results: PubChem BioAssay (EPA / NIEHS)
Calls of active or inactive are those of the source. The calls were made as follows: active = hit-call score of the fitted dose curve at least 0.9, where 1 is the maximum; inactive = score below 0.9.

Key:
Settings in all cases: mRNA level, 48 h; actives raise or lower the signal
[1] = read-out: 3-Hydroxy-3-Methylglutaryl-CoA Synthase 2 (HMGCS2), HMGCS2 (gene 3158); assay: LTEA_HepaRG_HMGCS2: Life Technologies and Expression Analysis (LTEA) Assay for 3-Hydroxy-3-Methylglutaryl-CoA Synthase 2 (HMGCS2) using HepaRG (AID 2283504)
Summary of the method: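 Differentiated human HepaRG cells were exposed in duplicate for 48 h in serum-free induction medium to eight concentrations (top 100 uM, half-log steps, 0.5% DMSO). HMGCS2 mRNA was quantified by TaqMan qRT-PCR, normalised to ACTB, GAPDH and POLR2A, then fitted bidirectionally against DMSO.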

HGF (gene 3082) = assay: LTEA_HepaRG_HGF: Life Technologies and Expression Analysis (LTEA) Assay for Hepatocyte Growth Facto (HGF) using HepaRG (AID 2283505)
Summary of the method: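 Differentiated human HepaRG cells in serum-free induction medium were exposed in duplicate for 48 h to eight concentrations (top 100 uM, half-log steps, 0.5% DMSO). HGF mRNA was quantified by qRT-PCR, normalized to ACTB, GAPDH and POLR2A.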

[2] = read-out: Intercellular Adhesion Molecule 1 (ICAM1), ICAM1 (gene 3383); assay: LTEA_HepaRG_ICAM1: Life Technologies and Expression Analysis (LTEA) Assay for Intercellular Adhesion Molecule 1 (ICAM1) using HepaRG (AID 2283507)
Summary of the method: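 Differentiated HepaRG cells in serum-free induction medium were exposed in duplicate for 48 h to eight half-log concentrations up to 100 uM in 0.5% DMSO. Transcript levels were measured by qRT-PCR normalized to ACTB, GAPDH and POLR2A; bidirectional fits relative to DMSO.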

[3] = read-out: Insulin-like growth factor-binding protein 1 (IGFBP1), IGFBP1 (gene 3484); assay: LTEA_HepaRG_IGFBP1: Life Technologies and Expression Analysis (LTEA) Assay for Insulin-like growth factor-binding protein 1 (IGFBP1) using HepaRG (AID 2283508)
Summary of the method: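 Differentiated human HepaRG cells in serum-free induction medium were exposed in duplicate for 48 h to eight concentrations, top 100 uM with half-log dilutions, in 0.5% DMSO. Transcript levels came from qRT-PCR normalised to ACTB, GAPDH and POLR2A, fitted bidirectionally against DMSO.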

[4] = read-out: Interleukin 6 (IL6), IL6 (gene 3569); assay: LTEA_HepaRG_IL6: Life Technologies and Expression Analysis (LTEA) Assay for Interleukin 6 (IL6) using HepaRG (AID 2283509)
Summary of the method: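 qRT-PCR read-out of IL6 transcript, normalized to three housekeeping genes, after 48 h chemical exposure of HepaRG cells; 8-point half-log series, top 100 uM, 0.5% DMSO vehicle. Bidirectional curve fitting against DMSO baseline.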

[5] = read-out: Interleukin 6 Receptor (IL6R), IL6R (gene 3570); assay: LTEA_HepaRG_IL6R: Life Technologies and Expression Analysis (LTEA) Assay for Interleukin 6 Receptor (IL6R) using HepaRG (AID 2283510);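 as to AC50: TaqMan qRT-PCR signal normalized to ACTB GAPDH and POLR2A housekeeping genes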
Summary of the method: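 In this HepaRG screen, test chemicals act on cells for 48 h at up to 100 uM (eight half-log points, duplicate wells). IL6R expression is quantified by qRT-PCR after normalization to ACTB, GAPDH and POLR2A, with DMSO as baseline.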

[6] = read-out: Potassium channel subfamily K member 1 (KCNK1), KCNK1 (gene 3775); assay: LTEA_HepaRG_KCNK1: Life Technologies and Expression Analysis (LTEA) Assay for Potassium channel subfamily K member 1 (KCNK1) using HepaRG (AID 2283511)
Summary of the method: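 HepaRG, 48 h exposure, 8-pt half-log series top 100 uM, 0.5% DMSO vehicle, duplicates. Readout: KCNK1 transcript by qRT-PCR (Fluidigm array), housekeeping-normalized; bidirectional curve fit relative to DMSO baseline.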

[7] = read-out: Keratin 19 (KRT19), KRT19 (gene 3880); assay: LTEA_HepaRG_KRT19: Life Technologies and Expression Analysis (LTEA) Assay for Keratin 19 (KRT19) using HepaRG (AID 2283512)
Summary of the method: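 Differentiated human HepaRG cells, plated 48 h, were exposed in duplicate for 48 h in serum-free induction medium to eight half-log concentrations up to 100 uM in 0.5% DMSO. KRT19 mRNA was quantified by qRT-PCR, normalized to ACTB, GAPDH and POLR2A, and fitted bidirectionally versus DMSO.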

[8] = read-out: JUN Transcription Factor, JUN (gene 3725); assay: LTEA_HepaRG_JUN: Life Technologies and Expression Analysis (LTEA) Assay for JUN Transcription Factor using HepaRG (AID 2283513)
Summary of the method: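 Gene-expression endpoint: JUN mRNA (qRT-PCR, normalized to three reference genes) in HepaRG cultures treated 48 h with chemicals, duplicate wells, 100 uM maximum with half-log dilutions; bidirectional fitting relative to 0.5% DMSO.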

[9] = read-out: Insulin Like Growth Factor 1 (IGF1), IGF1 (gene 3479); assay: LTEA_HepaRG_IGF1: Life Technologies and Expression Analysis (LTEA) Assay for Insulin Like Growth Factor 1 (IGF1) using HepaRG (AID 2283506)
Summary of the method: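 Endpoint: IGF1 mRNA change by qRT-PCR, housekeeping-normalized, fitted bidirectionally relative to 0.5% DMSO vehicle. Human HepaRG cells were treated 48 h in serum-free induction medium, eight half-log concentrations topping at 100 uM.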

Measured: AC50

Nc1nc(N)nc(NC2CC2)n1
not listed: [9]
inactive: all other assays above

CCOP(=S)(OCC)OC(Cl)C(Cl)(Cl)Cl (stereo unspecified)
inactive: all assays above

CCC(=NOC/C=C/Cl)C1=C(O)CC(C2CCOCC2)CC1=O (stereo unspecified)
inactive: all assays above

CCNc1nc(Cl)nc(NC(C)(C)C#N)n1
not listed: [7]
inactive: all other assays above

CCCCOC(=O)c1ccccc1C(=O)O
inactive: all assays above

CN1COCN(Cc2cnc(Cl)s2)C1=N[N+](=O)[O-]
inactive: all assays above

COP(=O)(OC)SCn1c(=O)oc2cc(Cl)cnc21
active: HGF (gene 3082) 65.9 µM
not listed: [9]
inactive: all other assays above

O=[N+]([O-])c1cc(C(F)(F)F)c(Cl)c([N+](=O)[O-])c1Nc1ncc(C(F)(F)F)cc1Cl
inactive: HGF (gene 3082) | [2] | [6] | [8]
active: [1] 36.5 µM | [3] 42.6 µM | [4] 73.9 µM | [5] 50 µM | [7] 26.2 µM

Cc1nn(-c2cc(NS(C)(=O)=O)c(Cl)cc2Cl)c(=O)n1C(F)F
not listed: [9]
inactive: all other assays above

O=c1ccc(=O)[nH][nH]1
inactive: all assays above

Cc1ccn2nc(S(=O)(=O)Nc3c(F)cccc3F)nc2n1
inactive: all assays above

C=C(C)[C@H]1Cc2c(ccc3c2O[C@@H]2COc4cc(OC)c(OC)cc4[C@@H]2C3=O)O1
active: [1] 1.7 µM | HGF (gene 3082) 22.8 µM | [9] 1.03 µM | [2] 2.14 µM | [3] 2.9 µM | [4] 1.44 µM | [6] 16.6 µM | [7] 0.654 µM | [8] 17.8 µM
inactive: [5]

CON=C(C(=O)OC)c1ccccc1CON=C(C)c1cccc(C(F)(F)F)c1
not listed: [9]
inactive: all other assays above

COc1cc(OC)nc(Sc2cccc(Cl)c2C(=O)O)n1
inactive: all assays above

S=C1NCCN1
inactive: all assays above

CNC(=O)Oc1cccc2c1OC(C)(C)O2
inactive: all assays above

CCc1cnc(C2=NC(C)(C(C)C)C(=O)N2)c(C(=O)O)c1 (stereo unspecified)
inactive: all assays above

COc1ccc(C(=CC(=O)N2CCOCC2)c2ccc(Cl)cc2)cc1OC
active: [9] 14.1 µM
inactive: all other assays above

CCCCSP(=O)(SCCCC)SCCCC
active: [1] 50 µM | [9] 65.7 µM | [3] 64.2 µM | [7] 1.7 µM
inactive: all other assays above

COP(=O)(OC)OC(Br)C(Cl)(Cl)Br (stereo unspecified)
active: [4] 50 µM
inactive: all other assays above

CCCSP(=O)(OCC)Oc1ccc(Br)cc1Cl (stereo unspecified)
inactive: all assays above

CSC1=N[C@@](C)(c2ccccc2)C(=O)N1Nc1ccccc1
active: [1] 35.3 µM | [2] 34 µM | [3] 31.6 µM | [4] 33.3 µM | [5] 16.5 µM | [7] 18.7 µM
inactive: HGF (gene 3082) | [6] | [8]

CC(C1CC1)C(O)(Cn1cncn1)c1ccc(Cl)cc1 (stereo unspecified)
active: [1] 83.6 µM | [9] 37 µM
inactive: all other assays above

CC1=NNC(=O)N(/N=C/c2cccnc2)C1
inactive: all assays above

N#CSCSC#N
active: [1] 82.1 µM | [5] 68.4 µM | [7] 90.1 µM
not listed: [9]
inactive: all other assays above

CC(C)[C@H](C(=O)O[C@H](C#N)c1cccc(Oc2ccccc2)c1)c1ccc(Cl)cc1
active: [9] 50 µM
inactive: all other assays above

CN(C)NC(=O)CCC(=O)O
inactive: all assays above

CCc1cccc(CC)c1N(COC)C(=O)CCl
active: [3] 32.1 µM
inactive: all other assays above

C[Si](Cn1cncn1)(c1ccc(F)cc1)c1ccc(F)cc1
active: [1] 47.6 µM | [2] 81.1 µM | [3] 67.7 µM | [4] 92.6 µM | [6] 50 µM
inactive: HGF (gene 3082) | [5] | [7] | [8]

CC[C@H](C)[C@H]1O[C@]2(C=C[C@@H]1C)C[C@@H]1C[C@@H](C/C=C(\C)[C@@H](O[C@H]3C[C@H](OC)[C@@H](O[C@H]4C[C@H](OC)[C@@H](NC)[C@H](C)O4)[C@H](C)O3)[C@@H](C)/C=C/C=C3\CO[C@@H]4[C@H](O)C(C)=C[C@@H](C(=O)O1)[C@]34O)O2
inactive: HGF (gene 3082) | [7]
active: [1] 12.5 µM | [9] 27.7 µM | [2] 28.9 µM | [3] 14.6 µM | [4] 21.3 µM | [5] 22.6 µM | [6] 22.5 µM | [8] 26.5 µM

CNc1cnn(-c2cccc(C(F)(F)F)c2)c(=O)c1Cl
active: [1] 9.92 µM | [9] 36.9 µM | [3] 17.4 µM | [4] 50 µM | [7] 14.5 µM
inactive: HGF (gene 3082) | [2] | [5] | [6] | [8]

CCCSP(=O)(OCC)SCCC
active: [9] 27.7 µM
inactive: all other assays above

Nc1c(Cl)cc([N+](=O)[O-])cc1Cl
active: [1] 50 µM | [3] 23.7 µM | [5] 28.2 µM | [7] 6.97 µM
inactive: all other assays above

CN(C)[C@@H]1C(=O)C(C(N)=O)=C(O)[C@@]2(O)C(=O)C3=C(O)c4c(O)cccc4[C@@](C)(O)[C@H]3[C@H](O)[C@@H]12
inactive: all assays above
